This note sets out measurements from PubChem BioAssay (NCATS).

Molecules are shown by their SMILES. Inconclusive results are not listed. A call without a number means that no potency is given here. Calls of active or inactive are those of the source. Calls come from the whole dose curve; as a rule, active = well fitted inhibition curve with a large enough effect; inconclusive = small, poorly fitted or top-dose-only effect; inactive = flat fitted curve, though single readings scatter.

This experiment concerns SC27B. The experiment can be described thus: qHTS profiling for inhibitors of Plasmodium falciparum proliferation (AID 504749). Note: nearly all actives have a fitted effect of over 60% in size. As to conditions: P. falciparum in erythrocytes, SYBR Green DNA, 72 h; series mostly up to 28.7 µM. The gist of the method:
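SYBR Green fluorescence of parasite DNA, read after lysis and overnight dark incubation, measured growth over 72 h in erythrocyte culture at 0.3% parasitemia and 2.5% hematocrit. Data normalised to DMSO and 0.29 uM artemisinin, with plate-drift correction.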
For orientation: qHTS replaces the single test concentration by a dilution series.
Consider `CN(Cc1ccc(C(C)(C)C)cc1)Cc1cccc2ccccc12`, for which the Potency result was “inactive”.
Then `CN1CCN(c2c(F)cc3c(=O)c(C(=O)O)cn4c3c2SCC4)CC1`, with “inactive”.
Then `C/C=C/c1ccc(O)c(OC)c1`, with “inactive”.
Then `O=C(Oc1cccc2cccnc12)c1ccccc1`, with “inactive”; and `CCN(CC)CCOC(=O)C1(c2ccccc2)CCCC1`, with “inactive”; and `CC(=O)O[C@H]1C[C@@H]2CC[C@@H]3[C@H](CC[C@@]4(C)[C@H]3C[C@H]([N+]3(C)CCCCC3)[C@@H]4OC(C)=O)[C@@]2(C)C[C@@H]1N1CCCCC1`, with “inactive”.
`C=CCN1CCc2nc(N)sc2CC1`: the Potency entry is “inactive”.
The result for `C#C[C@]1(O)CC[C@H]2[C@@H]3CCc4cc(OC)ccc4[C@H]3CC[C@@]21C` reads “inactive”; that for `NC(N)=NCc1cccc(I)c1`, “inactive”.
Then `CO[C@]12C[C@@H](COC(=O)c3cncc(Br)c3)CN(C)[C@@H]1Cc1cn(C)c3cccc2c13`, with “inactive”.
Then `Cc1cc(-c2ccccc2)nnc1NCCN1CCOCC1`, with “inactive”; and `NC1CCN(c2nc3c(cc2F)c(=O)c(C(=O)O)cn3-c2ccc(F)cc2F)C1` (configuration not stated), with “inactive”.
On to `CCCCc1cc2ccccc2c(OCCN(C)C)n1`, for which the Potency entry was “inactive”.
The result for `CCNC(=O)NCc1cccc(Cl)c1` reads “inactive”; that for `CC(C)=CCOc1ccc(/C=C/C(=O)c2ccc(OCC=C(C)C)cc2OCC(=O)O)cc1`, “inactive”; that for `CC[N+](C)(CC)CCOC(=O)C(O)(c1ccccc1)C1CCCCC1` (configuration not stated), “inactive”.
Consider `CC(=O)OCC(=O)[C@H]1CC[C@H]2[C@@H]3CCC4=CC(=O)CC[C@]4(C)[C@H]3CC[C@]12C`, for which the Potency entry was “inactive”.
Consider `CN1CCC(OC(c2ccccc2)c2ccccc2)CC1`, for which the Potency entry was “inactive”.
The result for `CC(C)[N+](C)(C)CC(O)COc1cccc2ccccc12` (configuration not stated) reads “inactive”; that for `CCOCCn1c(N2CCCN(C)CC2)nc2ccccc21`, “inactive”; that for `O=[N+]([O-])c1cccc(S(=O)(=O)NCCNS(=O)(=O)c2cccc([N+](=O)[O-])c2)c1`, “inactive”.
As for `C[N+]1(C)CCC(=C(c2ccccc2)c2ccccc2)CC1`, the Potency entry was “inactive”.
Then `CN1CCN(c2cc3c(cc2F)c(=O)c(C(=O)O)cn3-c2ccc(F)cc2)CC1`, with “inactive”; and `O=C1C(O)=C(O)C(=O)C(O)=C1O`, with “inactive”; and `COc1ccc(CCN(C)CCCN2CCc3cc(OC)c(OC)cc3CC2=O)cc1OC`, with “inactive”.
For the compound `O=C(O)C1(C(=O)O)CCC1.[NH2-].[NH2-].[Pt+2]`, the Potency entry is “inactive”.
As for `OCCOCCN1CCN(C2=Nc3ccccc3Sc3ccccc32)CC1`, the Potency result is “inactive”.
